# In PubChem BioAssay:
# Several values for one entry are separate records, joined by “and”; a condition that tells them apart may be missing. Identical values can stand only once. Inconclusive results are not listed. Activity calls are given as the source filed them. Rule as the data show it, unless noted: active = parasite load remaining mostly below about 12% (no sharp cut-off); inactive = mostly above about 10%.
# Assays:
# [1] = hESC survival regulators, cell-based (AID 493140; call rule not given here;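 also: cells exposed to compounds for four days before counting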); details: human embryonic stem cell survival screen; stronger effect = higher value
# [2] = liver-stage malaria parasite growth inhibition, primary screen, cell-based, HepG2, luciferase luminescence, HepG2 viability (AID 624349);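 also: 100% = mean of DMSO negative control wells on the same plate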; details: P. berghei liver stage in HepG2, luciferase luminescence, concentration not given here; parasite load remaining: stronger effect = lower value; viability: measured here: HepG2 viability without parasites
# [3] = stimulators of nuclear beta-catenin in C2C12, primary screen, imaging, WNT3A-conditioned medium, mouse C2C12, NPC library (AID 1117326; in the data active = nuclear beta-catenin stimulation mostly above about 4.2%, no sharp cut-off; inactive = mostly below about 10%; also: reference of the scale not given here); details: stronger effect = higher value
# [4] = stimulators of insulin release from INS-1E, primary screen, cell-based, 5 mM glucose, NPC library (AID 1117329;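 active = compound raises insulin release from rat beta cells at 5 mM glucose, no numeric limit stated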; also: reference of the scale not given here); details: rat INS-1E insulin secretion, at 10 µM, stronger effect = higher value
# [5] = growth inhibition of GSK3B-pretreated HCT116 cells – cell-based, CellTiter-Glo, 0.2 to 20 µM (AID 1117336;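 active = compounds lowering colon cancer cell viability after pretreatment blocking the GSK3B kinase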); details: HCT116 viability after GSK3B inhibitor, at 20 µM, stronger effect = higher value
# [6] = inhibition of endothelial tube formation, primary screen, imaging, VEGF stimulated, CD31 staining, tube area, NPC library (AID 1117340;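 active = compound that reduces growth-factor-driven endothelial tube area in a mixed cell culture, no cutoff stated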); details: VEGF-stimulated ADSC/ECFC co-culture, at 10 µM, stronger effect = higher value
# [7] = glucagon-like peptide 1 release enhancers, primary assay, NCI-H716 cell line, NPC library (AID 1117341;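 active = compound raises GLP1 secretion from the human gut endocrine cells, with no numeric limit stated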; also: reference of the scale not given here); details: NCI-H716 cells, at 10 µM, stronger effect = higher value
# [8] = HCT116 colon cancer cell growth inhibition, primary screen, CellTiter-Glo luminescence, NPC library (AID 1117342;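 active = compounds that lower survival of HCT116 colon cancer cells in the luminescence readout, no numeric limit stated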); details: at 20 µM (top of the series)
# [9] = CellTiter-Glo luminescent readout of SW480 viability loss, NPC library primary (AID 1117343;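 active = compounds that lower viability of the colon cancer cells in the luminescence readout, with no numeric limit stated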); details: CellTiter-Glo luminescence; at 20 µM (top of the series) unless noted
# [10] = decreased DLD-1 cellular survival, CellTiter-Glo luminescent readout, NPC compound collection, primary HTS (AID 1117346;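 active = compounds that lower survival of DLD-1 colon cancer cells in the luminescence readout, no cutoff given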); details: DLD-1 viability, CellTiter-Glo luminescence; at 20 µM (top of the series)
# [11] = sensitizers of A549 cells to miR-34 induction, primary screen, imaging, A549 dox-inducible miR-34, nuclei and caspase counts (AID 1347080;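 active = compounds whose cell count with miR-34 switched on is under 0.7 times the count with it off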); details: A549 miR-34 inducible, Hoechst nuclei count, 48 h
# [12] = survival rescue of mitochondrial mutant cells in low glucose, primary screen, MELAS cybrids, Rieske KO mouse fibroblasts, CellTiter-Glo (AID 1508586;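 active = mean z-score across replicates of 1.96 or higher in either the MELAS or the Rieske mutant cell line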;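 also: z relative to plate mean and SD of compound and empty wells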)
# [13] = viability rescue of complex I mutant cybrids, primary screen, cell-based, galactose medium, ATP luminescence (AID 1645843;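 active = z-score of at least 1.8 in each of two replicates, scored against plate mean and spread of sample wells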;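 also: positive z means more ATP and so rescue of galactose-driven cybrid death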); details: complex I mutant cybrid cells, 72 h, stronger effect = higher value
# [14] = biological target: NAD(+) hydrolase SARM1 (Homo sapiens) (UniProt Q6SZW1); assay: SARM1 TIR NADase inhibitors, cell lysate, NAD-Glo luminescence (AID 1508614;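 active = compound whose remaining NAD level is above about 45 nM, limit read from the data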;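 also: higher remaining NAD means stronger inhibition of SARM1 NADase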); details: SAM-TIR HEK293T lysate NADase, at 1 µM, stronger effect = higher value
# NAD(+) hydrolase SARM1 (Homo sapiens), sequence (Q6SZW1 whole entry, looked up): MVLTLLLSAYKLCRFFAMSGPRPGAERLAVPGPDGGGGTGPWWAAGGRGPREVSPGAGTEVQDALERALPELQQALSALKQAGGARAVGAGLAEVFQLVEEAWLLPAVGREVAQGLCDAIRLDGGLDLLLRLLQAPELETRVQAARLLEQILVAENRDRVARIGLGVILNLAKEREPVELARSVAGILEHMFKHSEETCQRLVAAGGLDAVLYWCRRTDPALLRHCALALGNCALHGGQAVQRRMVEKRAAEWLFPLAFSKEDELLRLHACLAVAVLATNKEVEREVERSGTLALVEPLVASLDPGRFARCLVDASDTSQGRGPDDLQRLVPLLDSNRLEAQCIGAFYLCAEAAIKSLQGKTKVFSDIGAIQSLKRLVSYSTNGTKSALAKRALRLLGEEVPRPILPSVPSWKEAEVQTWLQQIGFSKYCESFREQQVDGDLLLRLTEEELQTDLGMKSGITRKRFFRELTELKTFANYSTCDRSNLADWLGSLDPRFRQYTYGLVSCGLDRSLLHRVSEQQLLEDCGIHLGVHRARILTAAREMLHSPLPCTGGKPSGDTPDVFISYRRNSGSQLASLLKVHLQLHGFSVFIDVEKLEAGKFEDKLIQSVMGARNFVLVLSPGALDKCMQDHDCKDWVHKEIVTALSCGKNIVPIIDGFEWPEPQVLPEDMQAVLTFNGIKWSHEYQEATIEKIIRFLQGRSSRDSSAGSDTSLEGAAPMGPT
# [15] = biological target: ATP-dependent translocase ABCB1 (Homo sapiens) (UniProt P08183); assay: MDR1 (ABCB1) efflux transporter inhibition, cell-based (AID 377; in the data active = fluorescence slope change above about 50%); details: MDR1-expressing cells, fluorescent substrate accumulation slope; stronger effect = higher value; concentration not given here
# ATP-dependent translocase ABCB1 (Homo sapiens), sequence (P08183 whole entry, looked up): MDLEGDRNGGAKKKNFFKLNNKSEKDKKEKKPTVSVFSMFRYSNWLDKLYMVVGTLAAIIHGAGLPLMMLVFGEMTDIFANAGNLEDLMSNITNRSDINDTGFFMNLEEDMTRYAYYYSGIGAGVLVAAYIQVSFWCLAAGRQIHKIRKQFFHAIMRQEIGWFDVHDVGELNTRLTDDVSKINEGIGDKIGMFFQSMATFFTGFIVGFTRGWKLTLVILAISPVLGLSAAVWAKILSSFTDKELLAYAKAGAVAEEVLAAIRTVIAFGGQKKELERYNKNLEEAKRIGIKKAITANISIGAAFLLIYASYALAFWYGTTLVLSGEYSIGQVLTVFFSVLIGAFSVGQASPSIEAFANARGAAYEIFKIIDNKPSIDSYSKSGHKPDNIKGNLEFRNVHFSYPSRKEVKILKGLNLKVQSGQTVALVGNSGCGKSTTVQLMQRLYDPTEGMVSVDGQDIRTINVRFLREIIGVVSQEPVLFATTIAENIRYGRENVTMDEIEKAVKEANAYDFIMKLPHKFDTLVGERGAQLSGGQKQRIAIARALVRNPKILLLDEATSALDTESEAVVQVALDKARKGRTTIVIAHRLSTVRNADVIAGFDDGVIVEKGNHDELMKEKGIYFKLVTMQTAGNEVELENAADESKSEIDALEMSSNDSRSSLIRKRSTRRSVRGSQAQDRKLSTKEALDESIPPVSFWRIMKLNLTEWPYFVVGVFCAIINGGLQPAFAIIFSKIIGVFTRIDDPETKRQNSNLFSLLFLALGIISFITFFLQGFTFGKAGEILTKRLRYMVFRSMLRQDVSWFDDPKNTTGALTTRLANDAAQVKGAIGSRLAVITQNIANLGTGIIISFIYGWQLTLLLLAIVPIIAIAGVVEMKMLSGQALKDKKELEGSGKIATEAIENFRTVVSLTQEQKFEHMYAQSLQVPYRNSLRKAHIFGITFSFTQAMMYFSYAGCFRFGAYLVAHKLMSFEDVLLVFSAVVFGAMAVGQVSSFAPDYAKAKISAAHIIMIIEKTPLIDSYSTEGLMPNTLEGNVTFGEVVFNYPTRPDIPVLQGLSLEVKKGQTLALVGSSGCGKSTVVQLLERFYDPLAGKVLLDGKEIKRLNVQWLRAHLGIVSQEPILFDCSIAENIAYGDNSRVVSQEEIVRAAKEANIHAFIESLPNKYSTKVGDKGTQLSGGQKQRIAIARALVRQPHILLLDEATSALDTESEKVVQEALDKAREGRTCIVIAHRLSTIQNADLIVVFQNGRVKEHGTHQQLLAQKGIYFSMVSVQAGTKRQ
# [16] = stronger effect = lower value, cell number ratio, induced over uninduced
# [17] = measured here: relative caspase fold change +Dox/-Dox
# [18] = measured here: total cells with miR-34 induction, stronger effect = lower value
# [19] = measured here: total cells without miR-34 induction
# [20] = MELAS cybrid survival, CellTiter-Glo 48 h, stronger effect = higher value
# [21] = Rieske KO mouse fibroblast survival, CellTiter-Glo 72 h
structure (smiles),measurement,setting,value
C[C@]12CC[C@H]3[C@@H](CCC4=CC(=O)CC[C@@]43C)[C@@H]1CC[C@@H]2C(=O)CO,survival,[1],2.75 (inactive)
same,parasite load remaining,[2],95.4% (inactive)
same,viability,[2],96.9%
same,nuclear beta-catenin stimulation,[3]; at 10 µM,3.8% (inactive)
same,nuclear beta-catenin stimulation,"[3]; stimulation, at 2 µM",5.6%
same,insulin secretion stimulation,[4],0.8% (inactive)
same,viability decrease,[5],-35.8% (inactive)
same,tube area decrease,[6],34.3% (inactive)
same,GLP1 secretion stimulation,[7],2.7% (inactive)
same,inhibition of viability,[8],27.8% (inactive)
same,viability decrease (inhibition),[9],23.6% (inactive)
same,viability decrease (inhibition),[10],8.8% (inactive)
same,fold change,[11]; [16],0.793 (inactive)
same,fold change,[11]; [17],1.3
same,cell count,[11]; [18],7560
same,cell count,[11]; [19],9530
same,z-score,[12]; [20],-0.237 (inactive)
same,z-score,[12]; [21],0.173
CN(C)CCN1C(=O)c2ccccc2N(C)c2ccccc21,parasite load remaining,[2],18.6% (inactive)
same,viability,[2],64.5%
same,nuclear beta-catenin stimulation,[3]; at 10 µM,0.8% (inactive)
same,nuclear beta-catenin stimulation,"[3]; stimulation, at 2 µM",-0.9%
same,insulin secretion stimulation,[4],14.4% (inactive)
same,viability decrease,[5],8.2% (inactive)
same,tube area decrease,[6],11.6% (inactive)
same,GLP1 secretion stimulation,[7],4% (inactive)
same,inhibition of viability,[8],0.3% (inactive)
same,viability decrease (inhibition),[9],35.8% (inactive)
same,viability decrease (inhibition),[10],-35.8% (inactive)
same,fold change,[11]; [16],0.889 (inactive)
same,fold change,[11]; [17],1.32
same,cell count,[11]; [18],10000
same,cell count,[11]; [19],11300
same,z-score,[12]; [20],0.44 (inactive) and -0.381 (inactive)
same,z-score,[12]; [21],0.025 and -0.152
same,z-score,[13],0.475 (inactive)
C[N+]1(C)CCC(=C(c2ccccc2)c2ccccc2)CC1,survival,[1],14.4 (inactive)
same,parasite load remaining,[2],49.5% (inactive) and 80.3% (inactive)
same,viability,[2],48.7% and 94.9%
same,nuclear beta-catenin stimulation,[3]; at 10 µM,1.1% (inactive)
same,nuclear beta-catenin stimulation,"[3]; stimulation, at 2 µM",-1.3%
same,insulin secretion stimulation,[4],3.5% (inactive)
same,viability decrease,[5],-7.5% (inactive)
same,tube area decrease,[6],23.2% (inactive)
same,GLP1 secretion stimulation,[7],0% (inactive)
same,inhibition of viability,[8],7.97% (inactive)
same,viability decrease (inhibition),[9],40.8% (inactive)
same,viability decrease (inhibition),[10],-3.1% (inactive)
same,fold change,[11]; [16],0.907 (inactive) and 1.1 (inactive)
same,fold change,[11]; [17],0.619 and 0.415
same,cell count,[11]; [18],8340 and 8800
same,cell count,[11]; [19],9190 and 7990
same,z-score,[12]; [20],-0.294 (inactive) and -0.951 (inactive)
same,z-score,[12]; [21],-0.199 and -0.0737
FCOC(C(F)(F)F)C(F)(F)F,nuclear beta-catenin stimulation,[3]; at 10 µM,-1.9% (inactive)
same,nuclear beta-catenin stimulation,"[3]; stimulation, at 2 µM",-0.4%
same,insulin secretion stimulation,[4],5.1% (inactive)
same,viability decrease,[5],-4.6% (inactive)
same,tube area decrease,[6],8.2% (inactive)
same,GLP1 secretion stimulation,[7],-1.9% (inactive)
same,inhibition of viability,[8],-0.4% (inactive)
same,viability decrease (inhibition),[9],-3.5% (inactive)
same,viability decrease (inhibition),[10],7.5% (inactive)
same,fold change,[11]; [16],0.911 (inactive)
same,fold change,[11]; [17],1.07
same,cell count,[11]; [18],8640
same,cell count,[11]; [19],9480
same,remaining NAD,[14],10 nM (inactive)
CCCCc1cc2ccccc2c(OCCN(C)C)n1,survival,[1],4.17 (inactive)
same,parasite load remaining,[2],105% (inactive) and 71.5% (inactive)
same,viability,[2],105% and 79.9%
same,nuclear beta-catenin stimulation,[3]; at 10 µM,0.2% (inactive)
same,nuclear beta-catenin stimulation,"[3]; stimulation, at 2 µM",-0.1%
same,insulin secretion stimulation,[4],4.6% (inactive)
same,viability decrease,[5],-84.3% (inactive)
same,tube area decrease,[6],15.9% (inactive)
same,GLP1 secretion stimulation,[7],3.1% (inactive)
same,inhibition of viability,[8],22.3% (inactive)
same,viability decrease (inhibition),[9],72.1% (active)
same,viability decrease (inhibition),[10],-3.7% (inactive)
same,fold change,[11]; [16],0.931 (inactive)
same,fold change,[11]; [17],1.26
same,cell count,[11]; [18],6620
same,cell count,[11]; [19],7110
same,z-score,[12]; [20],0.0733 (inactive)
same,z-score,[12]; [21],0.0128
OC(CCCN1CCCCC1)(c1ccccc1)c1ccccc1,fluorescence slope change,[15],71.6% (active)
same,survival,[1],12.2 (inactive)
same,parasite load remaining,[2],29.2% (inactive) and 89.1% (inactive)
same,viability,[2],45.7% and 89.8%
same,nuclear beta-catenin stimulation,[3]; at 10 µM,-0.9% (inactive)
same,nuclear beta-catenin stimulation,"[3]; stimulation, at 2 µM",-0.2%
same,insulin secretion stimulation,[4],22% (active)
same,viability decrease,[5],-9.5% (inactive)
same,tube area decrease,[6],3.9% (inactive)
same,GLP1 secretion stimulation,[7],-3.3% (inactive)
same,inhibition of viability,[8],6.1% (inactive)
same,viability decrease (inhibition),[9],12% (inactive)
same,viability decrease (inhibition),[10],-3.8% (inactive)
same,fold change,[11]; [16],0.908 (inactive) and 0.916 (inactive)
same,fold change,[11]; [17],1.32 and 0.648
same,cell count,[11]; [18],8770 and 8200
same,cell count,[11]; [19],9660 and 8950
same,z-score,[12]; [20],-0.227 (inactive) and -0.211 (inactive)
same,z-score,[12]; [21],-0.167 and -0.027
CCOC(=O)Nc1ccc2c(c1)N(C(=O)CCN1CCOCC1)c1ccccc1S2,survival,[1],4.83 (inactive)
same,parasite load remaining,[2],99.9% (inactive)
same,viability,[2],97.4%
same,nuclear beta-catenin stimulation,[3]; at 10 µM,-0.6% (inactive)
same,nuclear beta-catenin stimulation,"[3]; stimulation, at 2 µM",1.1%
same,insulin secretion stimulation,[4],1.7% (inactive)
same,viability decrease,[5],-14.2% (inactive)
same,tube area decrease,[6],4% (inactive)
same,GLP1 secretion stimulation,[7],-2.4% (inactive)
same,inhibition of viability,[8],15.2% (inactive)
same,viability decrease (inhibition),[9],17.8% (inactive)
same,viability decrease (inhibition),[10],-16.3% (inactive)
same,fold change,[11]; [16],0.922 (inactive)
same,fold change,[11]; [17],1.07
same,cell count,[11]; [18],8790
same,cell count,[11]; [19],9540
same,z-score,[12]; [20],0.935 (inactive)
same,z-score,[12]; [21],0.145
CN(C)CCn1nnnc1SCC1=C(C(=O)O)N2C(=O)[C@@H](NC(=O)Cc3csc(N)n3)[C@H]2SC1,survival,[1],7.25 (inactive)
same,parasite load remaining,[2],47.4% (inactive) and 69.6% (inactive)
same,viability,[2],114% and 74.2%
same,nuclear beta-catenin stimulation,[3]; at 10 µM,-1.2% (inactive)
same,nuclear beta-catenin stimulation,"[3]; stimulation, at 2 µM",1.1%
same,insulin secretion stimulation,[4],2.8% (inactive)
same,viability decrease,[5],4.6% (inactive)
same,tube area decrease,[6],-30.8% (inactive)
same,GLP1 secretion stimulation,[7],-3% (inactive)
same,inhibition of viability,[8],-8.3% (inactive)
same,viability decrease (inhibition),[9],4.5% (inactive)
same,viability decrease (inhibition),[10],-6.8% (inactive)
same,fold change,[11]; [16],0.874 (inactive)
same,fold change,[11]; [17],1.13
same,cell count,[11]; [18],8320
same,cell count,[11]; [19],9520
same,z-score,[12]; [20],-0.0188 (inactive)
same,z-score,[12]; [21],-0.0723
CN1CCCC(CC2c3ccccc3Sc3ccccc32)C1 (stereo not drawn),fluorescence slope change,[15],182% (active)
same,survival,[1],1.75 (inactive)
same,parasite load remaining,[2],16% (inactive) and 60.9% (inactive)
same,viability,[2],59.4% and 67.6%
same,nuclear beta-catenin stimulation,[3]; at 10 µM,0.2% (inactive)
same,nuclear beta-catenin stimulation,"[3]; stimulation, at 2 µM",1.3%
same,insulin secretion stimulation,[4],20.3% (active)
same,viability decrease,[5],45.1% (inactive)
same,tube area decrease,[6],54.2% (active)
same,GLP1 secretion stimulation,[7],20% (active)
same,inhibition of viability,[8],86% (active)
same,viability decrease (inhibition),[9],110% (active)
same,viability decrease (inhibition),[10],77.8% (active)
same,fold change,[11]; [16],0.892 (inactive)
same,fold change,[11]; [17],1.45
same,cell count,[11]; [18],6900
same,cell count,[11]; [19],7740
same,z-score,[12]; [20],-0.486 (inactive)
same,z-score,[12]; [21],0.0453
Cc1cc2c(OCC(CNC(C)(C)C)OC(=O)c3ccccc3)cccc2[nH]1 (stereo not drawn),parasite load remaining,[2],45.6% (inactive)
same,viability,[2],114%
same,nuclear beta-catenin stimulation,[3]; at 10 µM,-0.6% (inactive)
same,nuclear beta-catenin stimulation,"[3]; stimulation, at 2 µM",-2.3%
same,insulin secretion stimulation,[4],38.9% (active)
same,viability decrease,[5],8% (inactive)
same,tube area decrease,[6],-1.9% (inactive)
same,GLP1 secretion stimulation,[7],8.9% (inactive)
same,inhibition of viability,[8],30.9% (inactive)
same,viability decrease (inhibition),[9],-10.4% (inactive)
same,viability decrease (inhibition),[10],-25.2% (inactive)
same,fold change,[11]; [16],0.853 (inactive)
same,fold change,[11]; [17],1.26
same,cell count,[11]; [18],9400
same,cell count,[11]; [19],11000
same,z-score,[12]; [20],-0.871 (inactive)
same,z-score,[12]; [21],-1.26
same,z-score,[13],0.13 (inactive)
